CYP2C19 inhib: blockers of cytochrome P450 2C19 activity – biochemical, luminescence, ADME assay, primary screen | inhibition, % at 5 µM | AID 778, 2007 | 96,000 tested, 21% active | P33261 | CYP2C19 Supersomes, luciferin-H EGE luminescence, 30 min;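 active = CYP2C19 inhibition above a set limit at 5 µM in the primary screen, cut at about 50% in these data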;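 also: plate controls were negative control wells for no effect and 2.5 mM tranylcypromine positive control for full effect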
Pyk2 oligo antag: antagonists of Pyk2 self-association, primary screen, Q293 cells, FERM NanoBiT luminescence, HTS | stronger effect = lower value | z-score (the deposit names both 25 µM and 10 µM) | 99,000 tested, 0.83% active | AID 1347419, 2020;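 active = Z-score of -3 or lower, scaled per plate to the spread of control and sample wells; inactive = z-score above -3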;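 also: negative z-score means lost luminescence so less FERM oligomerization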
Cav32 inh: Cav3.2 calcium influx blockers – cell-based, Fluo-4 calcium fluorescence, FDSS, MLSMR library, primary screen | B-score at 10 µM | 100,000 tested, 4% active | Cav3.2-expressing cells; stronger effect = lower value | Voltage-dependent T-type calcium channel subunit alpha-1H (Homo sapiens), O95180 | AID 449739, 2010;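 active = single-dose well whose peak fluorescence ratio is a statistical outlier from its plate by either plate-standardised score or position-corrected B-score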
CYP2C19 activ: human CYP2C19 activators, primary screen, biochemical, luminescence | Cytochrome P450 2C19 (Homo sapiens), P33261 | recombinant CYP2C19, luciferin-H EGE luminescence; stronger effect = higher value; 0 = fully inhibited enzyme, 1 = untreated enzyme | activation factor at 5 µM | 96,000 tested, under 10 active;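 active = activation factor of at least 2 at 5 µM in the primary screen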;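 also: 0 = wells with 2.5 mM tranylcypromine and 1 = vehicle-only wells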
CYP2C9 activ: human CYP2C9 activators, primary screen, biochemical, luminescence. Cytochrome P450 2C9 (Homo sapiens), P11712. recombinant CYP2C9, luciferin-H conversion; stronger effect = higher value; factor 1 = untreated enzyme, 0 = blocked. activation factor at 5 µM. 96,000 tested, 1.4% active;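 active = activation factor of 2 or more for CYP2C9 at a 5 µM dose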;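 also: 0 = sulfaphenazole-blocked wells and 1 = vehicle-only wells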
Target sequence (P11712 whole entry, looked up): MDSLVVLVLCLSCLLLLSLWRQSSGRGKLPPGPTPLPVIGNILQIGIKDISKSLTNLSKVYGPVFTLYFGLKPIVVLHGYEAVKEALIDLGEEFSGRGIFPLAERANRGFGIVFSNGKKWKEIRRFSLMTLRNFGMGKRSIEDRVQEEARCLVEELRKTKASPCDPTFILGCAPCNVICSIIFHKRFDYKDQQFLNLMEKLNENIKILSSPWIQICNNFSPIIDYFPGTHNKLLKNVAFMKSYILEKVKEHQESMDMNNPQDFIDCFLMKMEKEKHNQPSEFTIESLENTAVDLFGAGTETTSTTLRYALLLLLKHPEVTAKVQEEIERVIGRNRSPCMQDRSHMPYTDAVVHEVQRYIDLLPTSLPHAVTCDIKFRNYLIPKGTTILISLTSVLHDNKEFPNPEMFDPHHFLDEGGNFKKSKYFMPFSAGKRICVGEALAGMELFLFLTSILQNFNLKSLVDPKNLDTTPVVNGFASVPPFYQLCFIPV
CYP2C9 inh: blockers of cytochrome P450 2C9 activity – biochemical, luminescence, ADME assay, primary screen. 96,000 tested, 20% active. inhibition, % at 5 µM. CYP2C9 Supersomes, luciferin-H conversion. AID 777, 2007;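 active = blocking of liver enzyme CYP2C9 beyond about 50% at 5 µM, limit read from the data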
Numbers without * were called inactive; x = not tested or not shown. This is a sample that favours compounds with a hit; in the whole collection about 27% have one here.

SMILES | CYP2C19 inhib | Pyk2 oligo antag | Cav32 inh | CYP2C19 activ | CYP2C9 activ | CYP2C9 inh
CC1CCc2c(C(=O)NCCCN3CCOCC3)csc2C1 (configuration not stated) | -1 | 0.38 | 0.32 | 1 | 1.1 | -6
CCOC(=O)c1c(Nc2nc(C)c(C(=O)NC)s2)sc(C)c1C | 40 | -0.09 | -0.14 | 0.6 | 0.4 | 65*
O=C(Oc1nsnc1N1CCOCC1)N1CCCC1 | x | 0.83 | 0.29 | x | x | x
CCOC(=O)c1[nH]c2ccc(OC)cc2c1NC(=O)CCN1CCC(C)CC1 | 9 | x | 0.14 | 0.9 | 0.9 | 7
CCCn1c2ccccc2c2nnc(SCC(=O)Nc3ncccn3)nc21 | 52* | 1.1 | 0.96 | 0.5 | 0.4 | 60*
CC1CCCN(c2ccc(/C=C(\C#N)c3nn(-c4ccccc4)c(N)c3C#N)cc2[N+](=O)[O-])C1 (configuration not stated) | 35 | -1.6 | -0.77 | 0.6 | 0.2 | 80*
Cc1cccc(C)c1N1CCN(c2nc(N(C)C)oc(=O)c2C#N)CC1 | 95* | 0.07 | 0.28 | 0.1 | 0.3 | 74*
COc1ccc(NC(=O)CCN2CCN(S(=O)(=O)c3ccc(Cl)cc3)CC2)cc1 | 71* | -0.07 | 0.0099 | 0.3 | 0.2 | 75*
O=C(Cn1c(=O)oc2cc(S(=O)(=O)N3CCc4ccccc43)ccc21)NC1CCCC1 | 21 | x | -0.68 | 0.8 | 0.4 | 64*
CCn1cc([N+](=O)[O-])c(C(=O)Nc2nc(-c3ccc(C)cc3)c(C)s2)n1 | 13 | 0 | x | 0.9 | 0.7 | 27
COc1ccc(N(CC(=O)N2CCC(C)CC2)S(=O)(=O)c2c(C)nn(C)c2C)cc1 | 75* | x | 0.42 | 0.3 | 0.6 | 37
Nc1nc(-c2ccc([N+](=O)[O-])cc2)cs1 | x | -0.5 | x | x | x | x
COc1ccccc1-c1nnc(NC(=O)c2ccc(S(=O)(=O)N(C)C)cc2)o1 | 2 | -1.2 | 0.57 | 1 | 1.2 | -15
CCCOc1ccc(/C(O)=C2/C(=O)C(=O)N(CCN(CC)CC)C2c2ccncc2)cc1 (configuration not stated) | 6 | x | x | 0.9 | 0.8 | 19
Cc1ccc(C(=O)CN(C(=O)c2ccc(Cl)c(Cl)c2)N2C(=O)C3C4C=CC(C4)C3C2=O)cc1 (configuration not stated) | 79* | -0.67 | -0.29 | 0.2 | 0.1 | 93*
COc1ccccc1CNC(=O)C1CCN(S(=O)(=O)c2c(C)noc2C)CC1 | 0 | 0.71 | 2.1 | 1 | 2* | -99
O=C(O)COc1cccc2nsnc12 | 17 | 0.15 | -0.13 | 0.8 | 0.8 | 18
CCOc1ccccc1-c1nnc(SCC(=O)NC2CC3CCC2C3)n1CC (configuration not stated) | 77* | 0.02 | -0.074 | 0.2 | 0.5 | 47
CC(C)NC(=O)Cn1c(SCC(=O)N2CCCc3ccccc32)nc2ccccc21 | 58* | 0.7 | 0.45 | 0.4 | 0.2 | 85*
c1ccc(-c2nnc3sc(-c4cc5ccccc5o4)nn23)cc1 | 16 | 0.65 | -0.042 | 0.8 | 1.1 | -8
C=C(C)Cn1c(SCCCO)nc2c1c(=O)[nH]c(=O)n2C | -20 | -0.27 | 0.27 | 1.2 | 1.3 | -33
O=C(c1ccccc1-c1nc(-c2ccccc2)no1)N1CCCC1 | x | -2.1 | 0.19 | x | x | x
O=C(Cn1cc2c(n1)CCCC2)NCc1cccc(Cl)c1 | 48 | x | 0.36 | 0.5 | 1.9 | -93
CCOC(=O)C1CCN(C(=O)CSc2n[nH]c(=O)[nH]c2=O)CC1 | -16 | 0.63 | 0.13 | 1.2 | 1.1 | -11
Cc1nc(CCNC(=O)Cc2ccc(Cl)cc2)cs1 | 56* | x | 1.4 | 0.4 | 0.7 | 27
SMILES | CYP2C19 inhib | Pyk2 oligo antag | Cav32 inh | CYP2C19 activ | CYP2C9 activ | CYP2C9 inh
Cc1onc(-c2c(Cl)cccc2Cl)c1C(=O)NCc1ccco1 | 89* | -1.3 | -0.006 | 0.1 | 0.2 | 81*
CC1=C(C(=O)OC(C)C)C(c2c(O)ccc3ccccc23)NC(=O)N1 (configuration not stated) | 86* | x | -1.2 | 0.1 | 0.9 | 6
CCOC(=O)c1cc(-c2ccc(/C=N\n3cnnc3)o2)ccc1Cl | 22 | 0.49 | 0.92 | 0.8 | 0.3 | 66*
Cc1noc(C)c1S(=O)(=O)Nc1ccc(C(=O)NC2CCCCC2)cc1 | 3 | 1 | 0.94 | 1 | 0.8 | 19
Cc1cccc(OCC(O)CN2CCN(C3CCCCC3)CC2)c1 (configuration not stated) | 6 | 0.33 | -0.028 | 0.9 | 0.9 | 8
CCCCNC(=O)Oc1cccc(N2CCCC2=O)c1 | 2 | 0.11 | 0.38 | 1 | 1.2 | -15
O=C(CSc1nnnn1-c1cccc(F)c1)Nc1nc2ccccc2s1 | x | 1 | -0.13 | x | x | x
Cc1cc(C)nc(-n2nc(C)cc2NC(=O)CN2CCCC(C)C2)n1 (configuration not stated) | 36 | -0.88 | 0.027 | 0.6 | 0.5 | 48
Cc1ccc(CN2C(=O)CCC2C(=O)NCc2cccnc2)cc1 (configuration not stated) | 19 | -0.1 | -0.013 | 0.8 | 1 | 3
COc1ccc(C(CC(=O)O)NC(=O)c2ccccc2[N+](=O)[O-])cc1 (configuration not stated) | x | x | 1.2 | x | x | x
O=C(NC1CCCC1)c1ccc(CSc2nc3ccncc3n2Cc2ccc(F)cc2)cc1 | x | x | 0.59 | x | x | x
O=C(CCCn1c(=S)[nH]c2cc3c(cc2c1=O)OCO3)N1CCN(c2ccccc2)CC1 | 21 | -0.98 | -3 | 0.8 | 0.2 | 80*
COc1ccccc1NC(=O)NC1(C(=O)N2CCC(O)CC2)CCCCC1 | -6 | 0.95 | -0.39 | 1.1 | 1 | 2
O=C(CCCOc1ccc(Cl)cc1)N1CCCCCC1 | 95* | 1.5 | -0.44 | 0 | 0.4 | 59*
COc1cc(C=O)ccc1OCCOCCOc1cc(C)ccc1Cl | 50 | 0.21 | -3 | 0.5 | 0.5 | 52*
N#C/C(=C(/O)CSc1ccccc1C(=O)O)c1nc2ccccc2s1 | -7 | 0.68 | -0.065 | 1.1 | 0.9 | 8
COc1ccc2c(c1)C1C=CCC1C(c1cc3c(cc1Br)OCO3)N2 (configuration not stated) | 70* | -1.1 | 0.27 | 0.3 | 0.2 | 75*
CC(=O)Nc1ccc2ccccc2c1 | 29 | 1.1 | 1 | 0.7 | 1 | 5
COc1cccc(N2CCN(C(=S)NCc3ccco3)CC2)c1 | 53* | 1.8 | -1.2 | 0.5 | 0.3 | 68*
CCOc1ccc(S(=O)(=O)Nc2nc3ccc(OC)cc3s2)cc1 | 82* | -1.2 | 0.19 | 0.2 | 0 | 99*
CCN(CC)CCCNc1nc(-c2ccccc2)nc2ccccc12 | x | -0.22 | 0.4 | x | x | x
